{
  "source": "PubChem BioAssay AID492950",
  "about": "(Southern Research Specialized Biocontainment Screening …, 2010)",
  "note": "Potency and affinity values are given separately. Active and inactive are the calls of the source. How the calls were made is not given here.",
  "data": [
    {"experiment": "viability loss in mammalian cells – cytotoxicity control, dose response (AID 492950)", "conditions": "mammalian cell viability, cytotoxicity counter-screen; series mostly up to 40 µM; viability: at the top concentration", "values": [
      {"smiles": "CCOc1ccccc1C1C(C#N)=C(N)Nc2onc(-c3ccccc3)c21", "note": "(centres undefined)", "viability": "75.6% (inactive)"},
      {"smiles": "O=C(Cc1cc(=O)[nH][nH]1)N/N=C/c1cccc2ccccc12", "viability": "96% (inactive)"},
      {"smiles": "CC1=NNC(=O)C1Cc1c(Cl)cccc1Cl", "note": "(centres undefined)", "viability": "93.8% (inactive)"},
      {"smiles": "Cc1ccc(C(=O)Oc2ccc([N+](=O)[O-])cc2)cc1S(=O)(=O)N1CCCCCC1", "viability": "81.1% (inactive)"},
      {"smiles": "O=c1cc(-c2ccc(Br)cc2)[nH][nH]1", "viability": "91.1% (inactive)"},
      {"smiles": "CCCc1c(-c2ccc(O)cc2)nn(-c2ccc(O)cc2)c1-c1ccc(O)cc1", "viability": "74.2% (inactive)"},
      {"smiles": "Cc1ccc(-c2[nH]nc3c2C(c2ccc(OC(=O)N4CCOCC4)cc2)C(C#N)=C(N)O3)cc1", "note": "(centres undefined)", "viability": "99.1% (inactive)"},
      {"smiles": "COC(=O)C(C#N)C(c1cccnc1)c1c(C)[nH][nH]c1=O", "note": "(centres undefined)", "viability": "82.6% (inactive)"},
      {"smiles": "C/C(=N\\NC(=O)c1ccncc1)c1cc2ccccc2oc1=O", "viability": "92.7% (inactive)"},
      {"smiles": "Cc1ccc(SCC2=NNC(=O)C2)cc1", "viability": "92.7% (inactive)"},
      {"smiles": "CCCCCCOC(=O)c1ccc(OC(=O)c2cccnc2)cc1", "viability": "95.7% (inactive)"},
      {"smiles": "O=c1cc(-c2ccc(Cl)c(Cl)c2)[nH][nH]1", "viability": "95.7% (inactive)"},
      {"smiles": "CC(=O)Nc1cc(OC(=O)c2ccco2)cc(OC(=O)c2ccco2)c1", "viability": "96.9% (inactive)"},
      {"smiles": "O=C(Cc1ccccc1)c1c[nH]c(C(=O)C(Cl)(Cl)Cl)c1", "viability": "98.5% (inactive)"},
      {"smiles": "Fc1ccc(Nc2nc(Oc3ccccc3F)nc(N3CCCC3)n2)cc1", "viability": "72.5% (inactive)"},
      {"smiles": "N#CC1=C(N)Oc2n[nH]c(-c3cccs3)c2C1c1ccccc1C(=O)O", "note": "(centres undefined)", "viability": "93.2% (inactive)"},
      {"smiles": "COc1ccc(-c2[nH]nc3c2C(c2ccoc2)C(C#N)=C(N)O3)cc1", "note": "(centres undefined)", "viability": "94.6% (inactive)"},
      {"smiles": "Cc1cc(-c2[nH]nc3c2C(c2ccsc2)C(C#N)=C(N)O3)c(C)s1", "note": "(centres undefined)", "viability": "78.3% (inactive)"},
      {"smiles": "Cn1c(O)c(C2=NN(C(=O)CCl)C(c3ccccc3)C2)c(=O)n(C)c1=O", "note": "(centres undefined)", "viability": "90.6% (inactive)"},
      {"smiles": "COc1ccc(N(C(=O)COc2cccc(C)c2)S(=O)(=O)c2ccc(C)cc2)cc1", "viability": "83.8% (inactive)"},
      {"smiles": "N#CC1=C(N)Oc2n[nH]c(-c3cccs3)c2C1c1cccs1", "note": "(centres undefined)", "viability": "82.8% (inactive)"},
      {"smiles": "CC(=O)N1CCC2(CC1)C(C#N)=C(N)Oc1n[nH]c(CSc3ccc(C)cc3)c12", "viability": "97.3% (inactive)"},
      {"smiles": "COc1ccc(/C=C2/C(=O)N(c3ccccc3)N=C2C)cc1OC", "viability": "98.5% (inactive)"},
      {"smiles": "CCC(C)[C@@H](NC(=O)OC(C)(C)C)c1nnc(S(=O)(=O)Cc2cccc(C)c2)o1", "note": "(some centres undefined)", "viability": "85.8% (inactive)"},
      {"smiles": "Fc1ccc(Oc2nc(-c3ccccc3)nnc2C(F)(F)F)cc1", "viability": "96% (inactive)"},
      {"smiles": "Cc1cc(-c2[nH]nc3c2C(c2ccc(Cl)cc2)C(C#N)=C(N)O3)c(C)s1", "note": "(centres undefined)", "viability": "91.7% (inactive)"},
      {"smiles": "C/C(=N/NC(=O)Cc1cc(=O)[nH][nH]1)c1ccc([N+](=O)[O-])cc1", "viability": "93% (inactive)"},
      {"smiles": "Cc1ccc(SCc2[nH]nc3c2C2(CCSCC2)C(C#N)=C(N)O3)cc1", "viability": "102% (inactive)"},
      {"smiles": "O=C(Cc1cc(=O)[nH][nH]1)N/N=C/C(Cl)=C/c1ccccc1", "viability": "99.4% (inactive)"}
    ]}
  ]
}
